Values joined by “and” are separate entries in the source; they are usually repeats but may differ in a detail not shown here. Identical values can stand only once. Results filed as inconclusive are left out. Active and inactive are the calls of the source. Unless noted, the call rests on the fitted dose curve; in most records, active means well fitted curve in the direction sought with a large enough effect; inconclusive means small, poorly fitted or top-dose-only effect, or another doubt; inactive means no such curve, though single readings can be large; an effect the other way counts as inactive or inconclusive.
Experiments:
PA-1 = assay: Primary qHTS to identify gynecologic anti-cancer compounds using libraries of approved drugs and bioactive compounds (AID 1345084); conditions: Gynecologic cancer cell panel viability, ATPlite luminescence, 48 h; series mostly up to 57.5 µM; further: nearly all actives have a fitted effect of over 55% in size; further: potency means the concentration at half of the fitted maximal effect
How it was run: (§1)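 Cells, 1,000 per well, plated 16 h, then exposed 48 h at 37 C to compounds. Viability by ATPlite luminescence after 15 min at room temperature.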

[1] = qHTS assay to identify inhibitors of the type 1 interferon - major histocompatibility complex class I in skeletal muscle: Counter screen cell viability and HiBit confirmation (AID 1347412); conditions: iHSKM muscle cells + IFN-b, HiBiT or CellTiter-Glo, 24 h; for activity change, negative = inhibition: at 45.9 µM (top of the series); further: potency means the concentration at half of the fitted maximal effect; on activity change, negative = inhibition: on the % scale 0 is the no-effect control and ±100 the full control effect; on all read-outs here: nearly all actives have a fitted effect of over 60% in size
How it was run: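 HLA-B*08:01–HiBiT knock-in immortalized human myoblasts (C25cl48) stimulated with 4.0 ng/ml human IFN-beta and dosed with compound in a 12-point 1:3 titration (top final 46 uM). After 24 hrs at 37 C, HiBiT lytic luminescence or CellTiter Glo ATP read out.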

[2] = Drug repurposing screens with cells derived from glioblastoma tumor samples (AID 1345199); conditions: GBM patient neurospheres viability, ATP luminescence, 48 h; further: on the % scale 0 is the no-effect control and ±100 the full control effect; nearly all actives have a fitted effect of over 40% in size
How it was run: (§2)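 Primary testing used CD133+ neurospheres from four GBM patients, seven concentrations, 48 h exposure and ATP-based viability; confirmation added three slower-growing patient lines.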

astro = assay: as above; conditions: viability, ATP luminescence, 48 h; series mostly up to 45.9 µM
How it was run: as §2

[3] = target: Nuclear receptor subfamily 1 group I member 2 (Rattus norvegicus) (UniProt Q9R1A7); assay: qHTS assay for small molecule activators of the rat pregnane X receptor (rPXR) signaling pathway (AID 651751; call rule not given here; further: 0% is about no effect); conditions: rPXR reporter cells, luciferase (One-Glo), 24 h
HeLa = assay: Primary qHTS to identify gynecologic anti-cancer compounds using libraries of approved drugs and bioactive compounds (AID 1345084); conditions: Gynecologic cancer cell panel viability, ATPlite luminescence, 48 h; series mostly up to 57.5 µM; further: nearly all actives have a fitted effect of over 55% in size; further: potency means the concentration at half of the fitted maximal effect
How it was run: as §1

JEG-3 = assay: as above; conditions: Gynecologic cancer cell panel viability, ATPlite luminescence, 48 h; series mostly up to 57.5 µM
How it was run: as §1

OV90 = assay: as above; conditions: Gynecologic cancer cell panel viability, ATPlite luminescence, 48 h; series mostly up to 57.5 µM
How it was run: as §1

Tov-21-G = assay: as above; conditions: Gynecologic cancer cell panel viability, ATPlite luminescence, 48 h; series mostly up to 57.5 µM
How it was run: as §1

[4] = at 46.1 µM (top of the series), tumour line C

Chain of Nuclear receptor subfamily 1 group I member 2 (Rattus norvegicus) (Q9R1A7 whole entry, looked up): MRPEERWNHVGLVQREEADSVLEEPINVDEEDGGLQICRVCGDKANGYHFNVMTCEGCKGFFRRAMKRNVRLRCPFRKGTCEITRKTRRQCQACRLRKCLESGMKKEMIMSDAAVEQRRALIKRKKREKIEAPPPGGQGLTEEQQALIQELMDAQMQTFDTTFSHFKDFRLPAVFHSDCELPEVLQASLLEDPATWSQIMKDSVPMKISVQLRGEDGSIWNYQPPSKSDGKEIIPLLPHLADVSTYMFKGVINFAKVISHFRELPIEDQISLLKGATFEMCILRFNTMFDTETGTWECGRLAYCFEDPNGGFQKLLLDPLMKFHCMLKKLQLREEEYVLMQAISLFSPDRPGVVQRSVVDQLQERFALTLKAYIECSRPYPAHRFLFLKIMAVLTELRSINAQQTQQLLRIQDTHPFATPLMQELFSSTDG

COc1cc2c(cc1OC)CN(CCc1ccc(NC(=O)c3cc(OC)c(OC)cc3NC(=O)c3cnc4ccccc4c3)cc1)CC2
Potency (PA-1): 11.2 µM (active)

O=C1C(Cl)=C(NCCN2CCOCC2)C(=O)c2ncccc21
Potency ([1]; HiBiT): 5.57 µM (active) | Potency ([1]; Viability): 5.57 µM (active)

C[N+]1(C)[C@@H]2CC(OC(=O)[C@H](CO)c3ccccc3)C[C@H]1[C@H]1O[C@@H]12 (stereo partly specified)
activity, negative = cell killing ([2]; at 45.9 µM (top of the series), tumour line B): -9.31% (inactive) | activity, negative = cell killing ([2]; at 45.9 µM (top of the series), tumour line D): -20.1% (inactive) | activity, negative = cell killing ([2]; at 46 µM (top of the series), tumour line A): -28.4% (inactive) | activity, negative = cell killing [2, 4]: -22.8% (inactive) | Potency (astro): inactive

O=C(O)c1c(Cl)c(Cl)c(Cl)c(Cl)c1-c1c2cc(I)c(=O)c(I)c-2oc2c(I)c(O)c(I)cc12
activity, negative = cell killing [2, 4]: -28.5% (inactive)

O=c1cc(-c2ccc(O)cc2)oc2cc(O)cc(O)c12
max response [3]: -6.83% (inactive) and -1.04% (inactive)

C[C@H](NC(=O)C(=O)Nc1ccccc1C(C)(C)C)C(=O)N[C@@H](CC(=O)O)C(=O)COc1c(F)c(F)cc(F)c1F
activity change, negative = inhibition ([1]; HiBiT): -0.932% (inactive) | activity change, negative = inhibition ([1]; Viability): 0.0107% (inactive)

CC(C)(C)C(=O)Oc1ccc2c(c1)nc(NC(=O)c1cccc([N+](=O)[O-])c1)n2CCCO
activity change, negative = inhibition ([1]; Viability): -3.08% (inactive)

COc1cc(N2CCC(N3CCN(C)CC3)CC2)ccc1Nc1ncnc(Nc2ccccc2S(=O)(=O)C(C)C)n1
Potency (HeLa): 10 µM (active) | Potency (JEG-3): inactive | Potency (OV90): 8.91 µM (active) | Potency (PA-1): 7.94 µM (active) | Potency (Tov-21-G): 12.6 µM (active)

CC1(C)CCC2=C(O1)c1ccccc1C(=O)C2=O
Potency ([1]; HiBiT): 22.2 µM (active) | Potency ([1]; Viability): 24.9 µM (active)

O=c1cc(-c2ccccc2)oc2cc(O)cc(O)c12
max response [3]: -2.91% (inactive)

— PubChem BioAssay (NCATS)
